# About 14,000 (4.5%) of roughly 310,000 compounds showed an effect of 50% or more. The effect is printed as a negative number. Many of the other results were omitted from the sample, so strong results are more common in it than they were.
# Molecular target: human ether-à-go-go-related gene (hERG) potassium channel (human, UniProt Q12809)
# Assay: primary screen, population patch clamp on CHO cells stably expressing hERG; higher = less effect of the substance
# 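Note: peak tail current of the secondary pulse compared with the same well before compound.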
# human ether-à-go-go-related gene (hERG) potassium channel, sequence (Q12809 whole entry, looked up): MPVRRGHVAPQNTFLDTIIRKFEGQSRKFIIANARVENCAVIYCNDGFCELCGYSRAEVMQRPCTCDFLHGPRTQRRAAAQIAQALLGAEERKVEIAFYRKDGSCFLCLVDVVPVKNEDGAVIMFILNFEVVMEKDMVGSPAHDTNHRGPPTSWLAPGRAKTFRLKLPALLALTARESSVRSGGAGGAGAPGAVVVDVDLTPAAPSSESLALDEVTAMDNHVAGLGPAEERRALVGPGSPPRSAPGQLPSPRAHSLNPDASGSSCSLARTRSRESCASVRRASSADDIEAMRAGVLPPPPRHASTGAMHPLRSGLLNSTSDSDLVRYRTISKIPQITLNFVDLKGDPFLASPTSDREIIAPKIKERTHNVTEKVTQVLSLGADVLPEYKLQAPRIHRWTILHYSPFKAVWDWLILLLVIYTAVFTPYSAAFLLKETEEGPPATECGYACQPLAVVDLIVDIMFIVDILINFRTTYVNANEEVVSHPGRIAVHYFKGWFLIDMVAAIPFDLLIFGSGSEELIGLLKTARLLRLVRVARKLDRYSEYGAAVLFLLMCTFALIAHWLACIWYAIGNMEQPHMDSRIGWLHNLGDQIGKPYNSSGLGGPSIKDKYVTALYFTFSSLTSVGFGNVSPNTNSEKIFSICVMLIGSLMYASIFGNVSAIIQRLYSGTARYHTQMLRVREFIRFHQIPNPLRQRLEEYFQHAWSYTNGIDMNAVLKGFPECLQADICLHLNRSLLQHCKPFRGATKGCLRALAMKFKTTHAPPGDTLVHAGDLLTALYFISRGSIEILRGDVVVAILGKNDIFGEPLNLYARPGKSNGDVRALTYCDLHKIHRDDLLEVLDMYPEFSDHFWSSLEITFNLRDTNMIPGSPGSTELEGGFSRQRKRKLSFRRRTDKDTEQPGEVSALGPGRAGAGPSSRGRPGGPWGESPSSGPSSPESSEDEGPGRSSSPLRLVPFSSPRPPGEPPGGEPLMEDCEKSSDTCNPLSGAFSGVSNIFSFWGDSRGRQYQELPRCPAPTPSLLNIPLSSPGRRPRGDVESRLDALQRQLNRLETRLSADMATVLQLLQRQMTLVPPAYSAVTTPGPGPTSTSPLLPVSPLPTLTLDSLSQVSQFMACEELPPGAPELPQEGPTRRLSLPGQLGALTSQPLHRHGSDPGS
row,Compound,"hERG current change (%, negative = inhibition) at 10uM [%]"
1,Cc1ccc(NC(=O)CC2S/C(=N/N=C3/NC(=O)CS3)NC2=O)cc1 (centres unmarked),19.5
2,Cc1cccc(N2CCN(Cc3cc(=O)n4ccsc4n3)CC2)c1C,-37.1
3,CCC/C=N/Nc1nnc(Cc2ccc(OC)c(OC)c2)c(=O)[nH]1,27.2
4,Cc1oc2cc(OCc3cnn(-c4ccccc4)c3)ccc2c(=O)c1Oc1ccccc1F,-11.2
5,COC(=O)[C@@H]1[C@H]2C[C@H]3c4[nH]c5ccccc5c4CCN3C[C@@H]2CC[C@@H]1O.Cl,-22
6,COC(=O)C1=C(C(=O)OC)[C@@H]2N(C)c3ccccc3[C@@]23C[C@@H](C(=O)OC)N(C(=O)c2ccco2)C3=N1,-13.9
7,CCn1c(SCC(=O)Nc2ccc(C)cc2)nnc1-c1ccccn1,-59.1
8,CCCC(=O)N1CCN(c2nnc(-c3ccccc3)c3ccccc23)CC1,-45.4
9,O=C(COc1ccc2ccccc2c1Br)Nn1cnnc1,-1.78
10,CCN(Cc1ccccc1)C(=O)CCS(=O)(=O)c1ccc2c(c1)n(C)c(=O)c(=O)n2C,-15
11,Cc1ccc(NC(=O)CN(C)C(=O)CCC(=O)c2cccs2)cc1,-16.2
12,O=C(Nc1ncccc1O)c1ccc2c(c1)OCO2,3.08
13,CC(=O)N(CC(=O)O)c1ccccc1,10.5
14,O=C(NN1C(=O)c2ccccc2NC1c1ccc([N+](=O)[O-])o1)c1ccc(Br)cc1 (centres unmarked),-72.7
15,COc1ccccc1N1CCN(C(=O)CCSCc2ccccc2F)CC1,4.41
16,Cc1cccc(N2C(=O)CC(N3CCN(Cc4ccc5c(c4)OCO5)CC3)C2=O)c1 (centres unmarked),-19.1
17,COc1cc(C)ccc1OCCOCCOc1ccccc1[N+](=O)[O-],-29.5
18,CCOc1ccc(C(=O)NC2CC3CCCC(C2)N3CC(C)C)cc1 (centres unmarked),-41.1
19,Cn1c(=O)n(Cc2ccc(F)cc2)c(=O)c2c1nc1n2CCN1Cc1ccco1,-55.4
20,COc1ccc2sc(N(CCCN(C)C)C(=O)c3ccc(S(=O)(=O)N4CCCC4)cc3)nc2c1.Cl,-43.9
21,CCN(CC)CCN(Cc1cc2ccc(C)cc2[nH]c1=O)C(=O)NC1CCCCC1,-73.1
22,CCCCCCCNC(=O)C1(CC2CC(c3cccc(Br)c3)=NO2)CCN(C(=O)c2cc(OCC)c(OCC)c(OCC)c2)CC1 (centres unmarked),4.79
23,CCc1cc(C(c2ccncc2)N2CCN(C)CC2)c(NC(=O)c2ccccc2)s1 (centres unmarked),-40.2
24,CC(=O)Nc1ccc(S(=O)(=O)N2CCN(C(=O)Cc3ccccc3)CC2)cc1,-1.44

row,Compound,"hERG current change (%, negative = inhibition) at 10uM [%]"
1,O=C(CSc1nnc(-c2ccccc2F)n1C1CC1)NC(=O)c1cccc([N+](=O)[O-])c1,-52.8
2,Cn1ncc(N)c1C(=O)Nc1cccc(C(F)(F)F)c1,1.42
3,C=CCn1c(SCC(=O)NC2CCCCC2)nnc1-c1ccc(OC)cc1,-12
4,CCOC(=O)Cc1nnc(NC(=O)c2ncn[nH]2)s1,-9.4
5,CN(C)CCNC(=O)/C(=C/c1ccc(-c2ccc(Cl)cc2)o1)NC(=O)c1ccccc1,-80.9
6,CCn1c(CO)nc2c1c(=O)[nH]c(=O)n2Cc1ccccc1,17.7
7,CCOC(=O)c1c(-c2ccccc2)csc1NC(=O)c1cc(S(=O)(=O)N2CCOCC2)ccc1C,2.23
8,O=[N+]([O-])c1ccc(-c2ccc(S(=O)(=O)N3CCOCC3)cc2)cc1,-29.8
9,O=C(O)c1cnc(-c2ccccc2)nc1Sc1cccc(Cl)c1,26.7
10,CC1(C(=O)NCC2CCCO2)Oc2cccnc2NC1=O (centres unmarked),5.86
11,Cl.O=C(CCN1CCCCC1)c1ccc2c(c1)OCCO2,4.82
12,CCOc1ccc(C2c3[nH]c4ccccc4c3C[C@H]3C(=O)N(C4CCN(Cc5ccccc5)CC4)CC(=O)N23)cc1OC (some centres unmarked),-5.25
13,CC1(C)CC(=O)C=C(c2ccc3[nH]ccc3c2)C1,1.61
14,CCOC(=O)c1sc(=S)n(-c2ccc(Cl)cc2)c1C,-37.4
15,COc1ccc(-c2ccc(Nc3ccc(S(=O)(=O)N4CCCC4)cc3)nn2)cc1OC,6.55
16,CC(C)(C)CN1CCN(CC#Cc2ccccc2)CC1CCO (centres unmarked),0.803
17,N/C(Cc1nc(-c2ccc(F)cc2)cs1)=N\O,13.7
18,O=S(=O)(c1ccccc1)N(CC(O)CN1CCOCC1)c1ccccc1 (centres unmarked),18.6
19,O=C(NN1C(=O)C2C3C=CC([C@H]4CC34)[C@@H]2C1=O)c1ccc(Br)cc1 (some centres unmarked),8.18
20,CN1CCN(c2ccccc2NC(=O)c2ccc(-c3cccc([N+](=O)[O-])c3)o2)CC1,-51.8
21,O=C(c1cccc(S(=O)(=O)N2CCOCC2)c1)N1CCN(c2ccccc2)CC1,-15.7
22,O=C1SCCC1NC(=O)C(c1ccccc1)c1ccccc1 (centres unmarked),3.15
23,O=C(C1=C[C@H](c2coc3ccccc3c2=O)C[C@H](OCCCCO)O1)N1CCOCC1,-16

# Reference: publication PMC4336329 (PLoS ONE, 2015)
